# Among all 420,000 compounds or so, about 64,000 (15%) were called active. Another 27% or so got no clear call; they are omitted. Calls follow the shape of the dose curve; as a rule, active = well fitted inhibition curve with a large enough effect; inconclusive = small, poorly fitted or top-dose-only effect; inactive = flat fitted curve, though single readings scatter. Not all results are given here. A call without a number means that no potency is given here.
# Assay: qHTS for Inhibitors of human tyrosyl-DNA phosphodiesterase 1 (TDP1): qHTS in cells in absence of CPT; also: nearly all actives have a fitted effect of over 55% in size
# Conditions: DT40 Tdp1-/- hTDP1 cells, no CPT, ATP luminescence, 48 h; activity change, negative = growth inhibition: at 46.2 µM (top of the series)
# Outline: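 Compound effects on proliferation are scored in DT40 Tdp1-/-;hTDP1 cells in the absence of CPT. ATP levels (CellTiter-Glo luminescence) are recorded after a ≥48 hr, 37 °C incubation.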
# Potency is read from the fitted curve at half-maximal effect.
row,SMILES,Potency
1,COc1ccc(-n2nnnc2SCC(=O)NCc2cccs2)cc1,inactive
2,Cc1nc2nc[nH]n2c(=O)c1C/C=C/c1ccccc1,inactive
3,Cn1c(SCC(=O)Nc2cccc(NC(=O)c3cccs3)c2)nnc1-c1ccncc1,inactive
4,COCCN(C(=O)CCC(=O)Nc1nccs1)C(C(=O)NC(C)(C)C)c1ccc(Cl)cc1 (stereo not given),inactive
5,O=C1[C@@H]2C(Cc3ccc(O)cc3)NC3(C(=O)Nc4ccc(F)cc43)[C@@H]2C(=O)N1c1ccc(F)cc1 (stereo not given in full),inactive
6,NC(=O)C1CCN(C2OC(=O)c3ccccc32)CC1 (stereo not given),inactive
7,C=CCn1c(SCC(=O)Nc2ccc(NC(C)=O)cc2)nc2sc(C)c(C)c2c1=O,inactive
8,COC(=O)C1C(=O)NCC1c1ccc(C)cc1 (stereo not given),inactive
9,CCOC(=O)N1CCN(S(=O)(=O)c2ccc(Br)cc2)CC1,inactive
10,O=C(O)c1ccc(NN=CC2=C(N3CCOCC3)/C(=C/c3ccccc3)CC2)cc1,3.26 µM (active)
11,O=C(Nc1nc2ccc(F)cc2s1)c1nc(SCc2ccccc2F)ncc1Cl,inactive
12,CCOc1ccccc1NC(=O)CCn1cnnn1,inactive
13,Cc1ccnc(NC(=O)c2ccco2)n1,inactive
14,CCN(CCCNC(=O)c1c(C)oc2ncn(CC(C)C)c(=O)c12)Cc1ccccc1,inactive
15,CCN(CC)c1ccc([N+](=O)[O-])cc1C(=O)O,inactive
16,COc1ccccc1CC1(C)C(=O)Nc2ccc(OC(F)(F)F)cc21 (stereo not given),inactive
17,CCCn1nc(C(=O)OCc2nc(N)nc(Nc3ccccc3C)n2)c2ccccc2c1=O,inactive
18,O=C(c1ccc(Cn2cc([N+](=O)[O-])cn2)o1)N1CCCC1,inactive
19,O=c1oc(/C=C/c2ccccc2)nc2ccccc12,inactive
20,CC1Cc2ccccc2N1CC(=O)Nc1ccc(S(N)(=O)=O)cc1 (stereo not given),inactive
21,O=C(Nc1ccc2c(c1)C(=O)OC2)Nc1cccc2ccccc12,inactive
22,CC1C(=O)N(Cc2ccccc2)c2ccccc2N1C(=O)c1ccccc1 (stereo not given),13 µM (active)
23,Cc1ccc(NC(=O)CSc2nnc(COc3ccccc3C)o2)cc1,inactive
24,O=C(COc1ccc(Cl)cc1Cl)NCCCNC(=O)c1cnccn1,inactive
25,COc1ccc(S(=O)(=O)n2nc(C)c(S(=O)(=O)N3CCOCC3)c2C)cc1,inactive

row,SMILES,Potency
1,Cc1ccc2nc(SC(C)C(=O)NCc3ccco3)[nH]c2c1 (stereo not given),inactive
2,CN1C(=O)/C(=C/c2ccco2)SC1=Nc1cccc(C(=O)O)c1,inactive
3,FC(F)(F)c1cccc(-c2nc(COc3ccc(Cl)cc3Cl)no2)c1,inactive
4,CC(=O)NCCn1c(SCC(=O)Nc2ccc(C)cc2)nc2ccccc2c1=O,inactive
5,COc1ccc(OC)c(/C=C/C(=O)OCC(=O)Nc2ccc3c(c2)OCCO3)c1,16.4 µM (active)
6,CC(=O)Nc1ccc2c3c(ccc([N+](=O)[O-])c13)CC2,inactive
7,Cc1ccn(C(CC(=O)c2ccc(Br)cc2)C(=O)O)n1 (stereo not given),inactive
8,CN(NC(=O)c1ccccc1F)c1nc(C(F)(F)F)nc2ccccc12,0.206 µM (active)
9,COc1ccc(OC)c(NC(=O)CN2CCCN(Cc3cc(C)ccc3C)S2(=O)=O)c1,18.4 µM (active)
10,COc1ccc(-c2onc(C)c2-c2ccc3c(c2)OCCO3)c(O)c1,18.4 µM (active)
11,CC(C)[C@@H]1NC(=O)[C@H](Cc2ccccc2)NC(=O)[C@@H](CC(=O)O)NC(=O)CNC(=O)[C@H](CCCNC(=N)N)NC1=O,inactive
12,NS(=O)(=O)c1ccc(NC(=S)N2CCCC2)cc1,inactive
13,OCC[C@H]1C[C@H](O)[C@@H](O)[C@]2(CCc3ccccc3O2)O1,inactive
14,Cc1ccc(-n2ncc3c2CC(C)(C)CC3NC(=O)Cc2c(C)noc2C)cc1 (stereo not given),23.1 µM (active)
15,Cc1ccc(NC(=S)N2CCCC(c3ccccc3)=N2)cc1,inactive
16,Cc1ccccc1OCC(O)CN1CCN(c2ccccn2)CC1 (stereo not given),inactive
17,Cc1cc(C)cc(C(=O)OCC(=O)NCCNC(=O)COC(=O)c2cc(C)cc(C)c2)c1,inactive
18,CCOc1ccc(CNC(=O)C2CCCN(S(=O)(=O)N(CC)c3ccc(OCC)cc3)C2)cc1 (stereo not given),20.6 µM (active)
19,CCCCn1c(N)c(N(CC(C)C)C(=O)CN(C)S(=O)(=O)c2ccc(F)cc2)c(=O)[nH]c1=O,inactive
20,CC(=O)N1CCc2ccc(N)cc21,inactive
21,O=C(NNC(=O)c1ccc(Cl)nc1)c1ccc(Br)cc1,inactive
22,O=C(CN1C(=O)CSc2ncccc21)N1CCOCC1,inactive
23,CCOC(=O)N1CCN(C(=O)C2CCCN(c3ncnc4c3sc3cccc(F)c34)C2)CC1 (stereo not given),6.51 µM (active)
24,O=C(O)c1cc2c(cc1NC(=O)c1c(F)cccc1Cl)OCCCO2,inactive
25,CN(C)CC(O)COc1ccc(C(C)(C)c2ccc(OCC(O)CN(C)C)cc2)cc1 (stereo not given),17.8 µM (active)

row,SMILES,Potency
1,CC(C)CN1CC(C)C(=O)N(c2ccccc2)C1=S (stereo not given),inactive
2,FC(F)(F)c1ccc2nnc(-c3c(Cl)cccc3Cl)n2c1,inactive
3,CCCc1nc2ccccc2n1C(C)C(=O)NC(C)(C)C (stereo not given),inactive
4,COC(=O)CNC(=O)c1ccccc1[N+](=O)[O-],inactive
5,Cc1ccc(CNC(=O)CCCNC(=O)c2ccc(Cl)cc2)n1C,inactive
6,Cc1ccc(C(C)C)c(OCCSc2nc3ccccc3n2CC(=O)O)c1,inactive
7,CCOC(=O)N1CCN(C(=O)C2CCN(c3ncnc4c3sc3cccc(F)c34)CC2)CC1,5.8 µM (active)
8,CCCn1c(N)c(C(=O)CSc2nnc3n2CCCCC3)c(=O)[nH]c1=O,inactive
9,O=C(Nc1ccc(-c2ccc3nncn3n2)cc1)C1CCCCC1,16.4 µM (active)
10,Cc1cc(C)cc(NC(=O)CCCc2nc(-c3ccccc3Cl)no2)c1,inactive
11,CCc1ccccc1NC(=O)CN1CCN(C(=O)c2cc(C3CC3)nn2-c2ccccc2)CC1,23.1 µM (active)
12,CCC1CCCCN1S(=O)(=O)Cc1ccccc1Cl (stereo not given),inactive
13,Cc1nc2ccccc2c(C)c1C(=O)c1ccc(F)cc1,inactive
14,O=C(NC1CCCC1)C(c1c(F)cccc1Cl)N(C(=O)c1csnn1)C1CC1 (stereo not given),inactive
15,COc1ccc(C2CC(c3cccc(OC)c3)=NN2c2ccc(S(N)(=O)=O)cc2)cc1 (stereo not given),inactive
16,CCc1nc2onc(C)c2c(=O)n1CC(=O)O,inactive
17,CCN1CCN(C(=O)C2CCN(S(=O)(=O)c3cc(Cl)ccc3Cl)CC2)CC1,inactive
18,CCCCCNC(=O)C(c1ccc(OC)cc1)n1c(=O)c(-c2ccccc2)nc2ccccc21 (stereo not given),20.6 µM (active)
19,O=C(Oc1cccc(C(=S)N2CCOCC2)c1)c1cccc(Cl)c1,inactive
20,O=C(NCC1CCCO1)c1ccc2ccccc2n1 (stereo not given),inactive
21,COc1cccc(C(=O)Nc2c3c(nn2-c2cccc(C)c2C)CS(=O)(=O)C3)c1OC,15.8 µM (active)
22,N#CCC(=O)N/N=C/c1cn(Cc2ccc3ccccc3c2)c2ccccc12,14.6 µM (active)
23,COc1ccc2c(C)cc3nnnn3c2c1,inactive
24,COc1cc(C(=O)OCc2cc(=O)n3ccsc3n2)ccc1OC(C)C,20.6 µM (active)
25,CCCNC(=O)c1cc(C2CCCN(C(=O)c3ccc4c(c3)CCO4)C2)on1 (stereo not given),inactive

row,SMILES,Potency
1,COc1ccc(NC(=O)COC(=O)Cn2c(C)nc3ccccc32)cc1OC,inactive
2,Cc1ccc(C(=O)COc2cccc(NC(=O)c3ccco3)c2)cc1,20.6 µM (active)
3,C=CCn1nc(C(=O)OCC)cc1-c1sc(NC(=O)c2ccccc2)nc1C,20.6 µM (active)
4,COC(=O)c1ccc2nc(-c3ccccc3)c(Cc3ccc(OC)cc3C)n2c1,23.1 µM (active)
5,CCC(C)(C)n1nnnc1C(c1ccccc1OC)N1CCSCC1 (stereo not given),inactive
6,Cc1cnc(C(=O)OCC(=O)NCCCc2ccccc2)cn1,inactive
7,CC(C)C(=O)N1CCN(CCN=CC2=C(O)CC(c3ccco3)CC2=O)CC1 (stereo not given),inactive
8,CC(=O)N1C(=O)/C(=C2\SC(=S)N(NC(=O)c3ccc(O)cc3)C2=O)c2ccccc21,inactive
9,O=C(NCCCN1CCCCCC1)C1CC(=O)N(C2CCCC2)C1 (stereo not given),inactive
10,CCCNC(=O)N1CCC(c2ccc3c(c2)OCO3)CC1,inactive
11,CCCCC(CCC(=O)Nc1ccc(C(=O)OCC)cc1)C(=O)O (stereo not given),inactive
12,COc1ccc(OCCCC(=O)Oc2ccc(OC)cc2)cc1,inactive
13,Cc1ccccc1NC(=O)CCOc1ccccc1,inactive
14,O=C(CC12CC3CC(CC(C3)C1)C2)NCc1ccco1,inactive
15,O=C(NC1CCCC1)C(c1ccc(N2CCOCC2)cc1)N(C(=O)c1ccco1)c1ccccc1F (stereo not given),inactive
16,CCOn1c(SC(C)C)nc2ccccc2c1=O,inactive
17,COc1ccc(NC(=O)NC2CC3CCCC(C2)N3Cc2ccccc2)cc1 (stereo not given),inactive
18,COC(=O)c1ccc(CSc2ccc(S(=O)(=O)N3CCCCC3)cn2)cc1,inactive
19,O=C(c1ccc(F)cc1)n1cc(C(=S)N2CCOCC2)c2ccccc21,11.6 µM (active)
20,COc1cc(C)ccc1OCC(=O)OCC(=O)c1ccc[nH]1,inactive
21,O=C(O)c1ccccc1-c1ccccc1C(=O)Nc1cccc2ccccc12,inactive
22,CCOC(=O)C1(CCOc2ccccc2)CCN(Cc2ccc(C#CCCO)cc2)CC1,16.4 µM (active)
23,Cc1csc(NC(=O)CSc2nc(=O)n(CCCN(C)C)c3c2CCC3)n1,inactive
24,O/N=C(\c1ccc2c(c1)OCCO2)C1CCCCC1,inactive
25,Cc1ccc(-c2ccc(C3=CC(=O)CC(C)(C)C3=O)cc2)cc1,inactive

# — PubChem BioAssay AID686978 (National Center for Advancing Translational Sciences (NCATS), 2013)
